NPC1 promoter act = activates the NPC1 promoter; Huh7 NPC1 promoter luciferase reporter, 24 h; Potency, µM (titrated, usually from 9.22 µM), for the others: at the highest dose activation, actives largely listed as activators; hit rate 2.4% among 320,000; AID 485313; further: % of control where 0% means no effect; nearly all actives have a fitted effect of over 60% in size
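Stably transfected Huh7 (NPC1 promoter→luciferase), 1500 cells/well in Opti-MEM + 10% FBS, 2 h settle, then compound 24 h at 37 °C. Luminescence after 10 min with Amplite reagent.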
FLuc counter = counter-screen for miR-21 project: firefly luciferase inhibitors or activators; hit rate 6.9% among 360,000; P08659; Potency, µM (highest dose often 57.5 µM), without a hit: at the top dose activity change, negative = inhibition, actives largely listed as inhibitors; AID 588342; purified FLuc, Km substrates, luminescence inhibition;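 further: plate controls were vehicle for no effect and reference inhibitor for full effect; nearly all actives have a fitted effect of over 55% in size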
Target sequence (P08659 whole entry, looked up): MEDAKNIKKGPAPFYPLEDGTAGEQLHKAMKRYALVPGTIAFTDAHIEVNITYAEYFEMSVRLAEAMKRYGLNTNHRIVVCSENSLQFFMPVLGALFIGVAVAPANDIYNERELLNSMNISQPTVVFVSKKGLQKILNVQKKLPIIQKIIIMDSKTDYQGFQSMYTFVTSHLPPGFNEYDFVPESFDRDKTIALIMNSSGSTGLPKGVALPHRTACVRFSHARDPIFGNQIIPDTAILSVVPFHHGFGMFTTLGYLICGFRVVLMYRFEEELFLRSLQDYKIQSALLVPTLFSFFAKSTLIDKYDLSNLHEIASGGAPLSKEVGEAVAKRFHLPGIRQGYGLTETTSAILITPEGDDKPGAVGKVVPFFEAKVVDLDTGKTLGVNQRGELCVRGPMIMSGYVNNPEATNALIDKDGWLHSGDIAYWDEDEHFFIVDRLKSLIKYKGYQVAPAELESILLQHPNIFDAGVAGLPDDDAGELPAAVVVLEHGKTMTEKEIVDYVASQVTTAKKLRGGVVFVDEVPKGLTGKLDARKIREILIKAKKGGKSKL
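Purified P. pyralis luciferase (10nM final) with 10uM D-luciferin and 10uM ATP (Km levels) in 50mM Tris acetate pH 7.5, 10mM Mg acetate, 0.01% Tween-20, 0.05% BSA; qHTS 6-point titration, ~60 µM downward; luminescence read.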
SMN2 splice enh = increases expression of the SMN2 splice variant; HEK293 SMN2-luciferase splicing reporter, luminescence, 30-36 h; Potency, µM (top dose mostly 46.1 µM), for inactives: top-dose activity change, positive = activation, actives largely listed as activators; hit rate 2.8% among 210,000; AID 1458; further: % of control where 0% means no effect; nearly all actives have a fitted effect of over 55% in size
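HEK293 cells carry an SMN2 minigene-luciferase reporter in which exon 7 inclusion puts luciferase in frame. Cells were seeded at 2000 cells/well, attached for 10-12 hours, then exposed to compounds for 30-36 hours at 37C before ONE-Glo luminescence.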
Rab9 promoter act = activates the Rab9 promoter; Potency, µM (top dose mostly 9.22 µM), for the others: top-dose activation, negative = inhibition, hits mostly activators; hit rate 2.8% among 320,000; Huh7 Rab9 promoter-luciferase reporter, luminescence, 24 h; further: % of control where 0% means no effect; nearly all actives have a fitted effect of over 60% in size
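Promoter activation is measured as luciferase luminescence in Huh7 cells stably transfected with a Rab9 promoter–luciferase construct, following 24 h compound exposure at 37 °C and 10 min reagent incubation at ambient temperature.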
Luc counter = blocks Kinase-Glo luciferase, a counter-screen artifact | Q27757 | Kinase-Glo luciferase, ATP luminescence, 8 min | Potency, µM (titrated, usually from 38.3 µM), for the others: top-dose activity change, negative = inhibition, usual class: inhibitors | hit rate 0.28% among 200,000; further: on the % scale 0 is the no-effect control and ±100 the full control effect; nearly all actives have a fitted effect of over 60% in size
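Light output from Kinase-Glo luciferase with luciferin and 10 uM ATP in 50 mM imidazole pH 7.2, KCl, MgCl2, Tween 20, BSA; compound pin-delivered, 8-min ambient incubation, then luminescence read.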
ELG1 genotoxic = genotoxicity induction in ELG1-luciferase HEK293T cells | HEK293T ELG1-luciferase reporter, luminescence, 16 h | Potency, µM (series often up to 46 µM), without a hit: at the highest dose activity change, positive = activation, actives largely listed as activators | hit rate 1.3% among 330,000; further: % of control where 0% means no effect; nearly all actives have a fitted effect of over 60% in size
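Quantitative HTS format in 1536-well plates. HEK293T ELG1-luciferase reporter cells receive test compound and are incubated 16 hr at 37 °C, 5% CO2; ONE-Glo added, 30 min room temperature, then luminescence read.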
Numbers without * were called inactive. Compounds with a hit are over-represented: about 7.4% of the library has one in this group of screens. The call rests on the fitted dose curve; in most records, active means well fitted curve in the direction sought with a large enough effect; inconclusive means small, poorly fitted or top-dose-only effect, or another doubt; inactive means no such curve, though single readings can be large; an effect the other way counts as inactive or inconclusive. Potency means the concentration at half of the fitted maximal effect.

How did C=CCC(=O)N1CCCC(CNC(=O)c2ccc(-c3ccccc3)cc2)C1 (configuration not stated) do in these assays?
NPC1 promoter act: -2.0%; FLuc counter: 23.9µM*; Rab9 promoter act: -3.4%; Luc counter: -1.0%; ELG1 genotoxic: -0.4%

How did COc1cccc(C(=O)Nc2ccc(C(=O)c3ccccc3)cc2)c1 do in these assays?
NPC1 promoter act: 6.6%; FLuc counter: inconclusive; Rab9 promoter act: -2.6%; ELG1 genotoxic: 8.4%

Results for N/C(=N\OC(=O)c1cc(Cl)ccc1Cl)c1ccncc1 ?
NPC1 promoter act: 19.7%; FLuc counter: 13.5µM*; Rab9 promoter act: inconclusive; Luc counter: -3.7%; ELG1 genotoxic: inconclusive

What do the screens show for `COc1ccc(C(=O)NCC(=O)OCc2ccc(Br)cc2)cc1`?
NPC1 promoter act: -0.7%; FLuc counter: -1.0%; SMN2 splice enh: -20.2%; Rab9 promoter act: -6.5%; Luc counter: -0.6%; ELG1 genotoxic: 0.8%

How did CCOc1ccc(NC(=O)c2ccc(NS(=O)(=O)c3cccs3)cc2)cc1 do in these assays?
NPC1 promoter act: -6.1%; FLuc counter: 12µM*; Rab9 promoter act: -2.5%; ELG1 genotoxic: -1.0%

Results for Cc1ccc(-c2cc3ncc(C#N)c(N)n3n2)cc1 ?
NPC1 promoter act: 2.82µM*; FLuc counter: -19.4%; SMN2 splice enh: inconclusive; Rab9 promoter act: 2.82µM*; Luc counter: -7.9%; ELG1 genotoxic: inconclusive

How did N#C/C(=C\c1ccc(OC(=O)c2cccs2)cc1)c1nc2ccccc2[nH]1 do in these assays?
NPC1 promoter act: 17.6%; FLuc counter: inconclusive; SMN2 splice enh: 11.2µM*; Rab9 promoter act: 17.3%; Luc counter: -20.7%; ELG1 genotoxic: inconclusive

How did COc1ccc(CCCC(=O)Nc2ccccc2F)cc1 do in these assays?
NPC1 promoter act: 18.9%; FLuc counter: 13.5µM*; SMN2 splice enh: 14.5%; Rab9 promoter act: inconclusive; Luc counter: 0.7%; ELG1 genotoxic: inconclusive

What do the screens show for `CCCc1[nH]n(-c2nc3ccccc3s2)c(=O)c1C=NCC1CCCO1` (configuration not stated)?
NPC1 promoter act: 5.6%; FLuc counter: -18.0%; SMN2 splice enh: -6.7%; Rab9 promoter act: 13.6%; Luc counter: 0.8%; ELG1 genotoxic: 2.1%

Results for Cc1cc(C)n(-c2ccc(C(=O)Nc3cccc(S(=O)(=O)N(C)C)c3)cc2)n1 ?
NPC1 promoter act: -14.4%; FLuc counter: inconclusive; SMN2 splice enh: -65.8%; Rab9 promoter act: -18.6%; Luc counter: 4.1%; ELG1 genotoxic: -7.0%

What do the screens show for `COc1cc(Cl)ccc1OCc1cc(C(=O)N(C)CC2CCCCO2)no1` (configuration not stated)?
NPC1 promoter act: 3.55µM*; FLuc counter: 19µM*; Rab9 promoter act: 3.98µM*; ELG1 genotoxic: inconclusive

What do the screens show for `O=C(Nc1ccc(C(=O)O)cc1)/C(=C/c1ccc2c(c1)OCO2)NC(=O)c1cccc(Br)c1`?
NPC1 promoter act: 0.7%; FLuc counter: -3.6%; SMN2 splice enh: 12.3%; Rab9 promoter act: 1.1%; Luc counter: -0.7%; ELG1 genotoxic: 0.0%

What do the screens show for `CCOC(=O)c1cc2c(nc1N)CCCC2`?
NPC1 promoter act: 0.1%; FLuc counter: -2.7%; Rab9 promoter act: 7.0%; ELG1 genotoxic: -0.1%

Results for Cc1cc2ncn(C(=O)c3ccc4c(c3)OCO4)c2cc1C ?
NPC1 promoter act: -13.2%; FLuc counter: inconclusive; SMN2 splice enh: -14.4%; Rab9 promoter act: 7.8%; Luc counter: -3.5%; ELG1 genotoxic: 3.5%

Results for Cc1cc2ncc(-c3cccc(Cl)c3)cn2n1 ?
NPC1 promoter act: inconclusive; FLuc counter: inconclusive; SMN2 splice enh: inconclusive; Rab9 promoter act: inconclusive; Luc counter: -4.6%; ELG1 genotoxic: 9.5%

How did COCCCN=Cc1c(-c2ccccc2)[nH]n(-c2nc3ccccc3s2)c1=O do in these assays?
NPC1 promoter act: -6.3%; FLuc counter: 15.1µM*; Rab9 promoter act: 0.6%; ELG1 genotoxic: 1.0%

Results for O=C(Nc1cccc2cccnc12)c1cccc2ccccc12 ?
NPC1 promoter act: -0.6%; FLuc counter: inconclusive; SMN2 splice enh: -23.0%; Rab9 promoter act: -5.9%; Luc counter: 0.6%; ELG1 genotoxic: 13.4%

What do the screens show for `COc1ccc(C2Nc3ccccc3C(=O)N2c2ccc(C)cc2)cc1Cn1cc([N+](=O)[O-])cn1` (configuration not stated)?
NPC1 promoter act: 3.98µM*; FLuc counter: inconclusive; SMN2 splice enh: 20µM*; Rab9 promoter act: 3.98µM*; Luc counter: -7.5%; ELG1 genotoxic: 12.2%

How did C=CCn1c(C)cc(C(=O)CSc2nnc(NCc3ccccc3)s2)c1C do in these assays?
NPC1 promoter act: 6.7%; FLuc counter: 16.9µM*; SMN2 splice enh: 3.0%; Rab9 promoter act: 10.9%; Luc counter: -0.2%; ELG1 genotoxic: 13.5%

How did O=C(NCc1ccccc1)c1ccc2c(=O)n(CC3CCCO3)c(=S)[nH]c2c1 (configuration not stated) do in these assays?
NPC1 promoter act: 1.3%; FLuc counter: 2.9%; SMN2 splice enh: -6.6%; Rab9 promoter act: -1.8%; Luc counter: -1.3%; ELG1 genotoxic: -0.3%

Results for CCN(CC)CCN1C(=O)C2C(C(=O)Nc3ccc(C(C)C)cc3)C3C=CC2(O3)C1C(=O)NC1CCCCC1 (configuration not stated) ?
NPC1 promoter act: -2.0%; FLuc counter: -1.3%; Rab9 promoter act: 3.4%; ELG1 genotoxic: -0.6%

What do the screens show for `Cc1ccc(-c2cc(C(=O)Oc3ccccc3)c3cccc(C)c3n2)cc1`?
FLuc counter: -4.9%; SMN2 splice enh: -2.4%

What do the screens show for `O=C(Nc1ccc2c(c1)OCCO2)c1cnn(-c2ccccc2)n1`?
NPC1 promoter act: inconclusive; FLuc counter: 4.78µM*; Rab9 promoter act: 2.82µM*; ELG1 genotoxic: inconclusive

How did CCOC(=O)N1CCN(C(=O)c2cc(COc3cccc(C(F)(F)F)c3)on2)CC1 do in these assays?
NPC1 promoter act: 3.16µM*; FLuc counter: 15.1µM*; Rab9 promoter act: 2.82µM*; ELG1 genotoxic: inconclusive

How did COc1ccc(OC)c(C2CC(=O)Nc3ccc4ccccc4c32)c1 (configuration not stated) do in these assays?
FLuc counter: -12.5%; SMN2 splice enh: 1.3%

What do the screens show for `O=C(OCc1ccc(C(=O)c2ccccc2)cc1)c1cccc(-c2nnc(-c3ccccc3)o2)c1`?
NPC1 promoter act: inconclusive; FLuc counter: 10.7µM*; SMN2 splice enh: inconclusive; Rab9 promoter act: 1.12µM*; Luc counter: -4.0%; ELG1 genotoxic: inconclusive

What do the screens show for `Cc1sc(NC(=S)NC(=O)c2ccco2)c(C#N)c1C`?
NPC1 promoter act: 0.2%; FLuc counter: 2.69µM*; Rab9 promoter act: inconclusive; Luc counter: 3.6%; ELG1 genotoxic: inconclusive

How did CCN(CC)S(=O)(=O)c1ccc(/C=C/C(=O)Nc2cccc(F)c2)cc1 do in these assays?
NPC1 promoter act: -1.2%; FLuc counter: inconclusive; SMN2 splice enh: -25.2%; Rab9 promoter act: -2.5%; Luc counter: 1.8%; ELG1 genotoxic: -16.7%
